Source: PubChem (several laboratories)
Only some compounds are listed: those with a hit (about 2% of all), similar ones and a draw of the others.
PolyA inhibitor: blocks polyadenylation in yeast reporter cells | S. cerevisiae SKY197-pL101 polyadenylation reporter, beta-gal luminescence; efflux-impaired pdr1/pdr3 knockout yeast; score 100 = 6 SD above DMSO | activity score, % at 12 µM | 300,000 compounds, 0.02% hits | AID 1875;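 active = lowest replicate activity score at least 50, where 100 means six control SD above control mean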;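 note: yeast exposed to compound for 9 h at 30 °C; higher score means more reporter readthrough which indicates perturbed polyadenylation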
Yeast superoxide: caloric restriction mimetics inhibiting age-related superoxide in yeast; S. cerevisiae aged cells, superoxide DHE fluorescence; active compounds read low; superoxide response (% of plate mean), % at 10 µM; 330,000 compounds, 0.18% hits;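 active = superoxide response under a set limit, about three screen SD below normal, cut at about 65% in these data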;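 note: yeast aged for seven days with compound at 30 °C before DHE staining; 100% = average MFI of all compound-treated wells on the plate with controls excluded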
SKKanGAS inh: inhibitors of SKKanGAS S. pyogenes growth in kanamycin (SK-promoter or general growth effect); 300,000 compounds, 1.3% hits; inhibition, % at 7.5 µM; AID 1662; BacTiter-Glo, 6 h;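 active = mean replicate score, as percent of positive control median, at least 50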;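 note: strain carries kanamycin resistance gene driven by streptokinase promoter and grows in 40 µg/ml kanamycin; loss of luminescence reflects streptokinase promoter inhibition or plain growth inhibition; 0% = median of DMSO wells and 100% = positive control at its reference dose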
Calb FLC: affects C. albicans growth with fluconazole; C. albicans CaCi-2 (fluconazole-resistant clinical isolate) + fluconazole, Alamar Blue growth, 48 h; growth inhibition, % (no concentration beside the values); 300,000 compounds, 0.57% hits;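 active = growth inhibition above about 58% in most replicates, limit read from the data, passing the limit was not always enough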;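 note: all wells also contain fluconazole at 8 µg/ml as a sub-toxic cotreatment; 0% = median of DMSO wells and 100% = median of geldanamycin control wells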
Platelet DG rel: modulates dense granule release in human platelets. human platelet-rich plasma, SFLLRN dense granule ATP release, luminescence. inhibition, %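 (compounds screened at 7.5 µM in platelet-rich plasma)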. 300,000 compounds, 0.22% hits;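 active = mean replicate score, as percent of positive control, at or above 50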
Active calls of the source: *; ? = inconclusive; . = no result shown.

SMILES | PolyA inhibitor | Yeast superoxide | SKKanGAS inh | Calb FLC | Platelet DG rel
O=C(CN1CCN(Cc2ccc(Cl)cc2)CC1)N/N=C/c1ccccc1F | -4.3 | 88.6 | -4.7 | -5.8 | 20.3
O=C(N/N=C(\c1ccccc1)c1cccnc1)c1ccc(O)cc1 | -5.2 | 95.9 | -4.4 | -1.5 | -13.1
Oc1c(C(c2ccc(Cl)cc2)N2CCCC2)cc(Cl)c2cccnc12 (stereo unspecified) | -30.0 | 101.7 | 79.8* | 98.5* | -6.1
Nn1c(-c2ccc(O)cc2)nnc1-c1ccc(O)cc1 | -4.6 | 95.9 | 3.6 | -4.5 | 12.9
C#CC[N+](C)(C)CCCCCCCCCCCC | -21.6 | 118.3 | 25.5 | 78.8* | -9.2
O=C(COC(=O)c1cccc(OC(F)F)c1)NCC1CCCO1 (stereo unspecified) | . | 96.2 | . | . | .
CCN(CC(=O)Nc1cc(Cl)ccc1C)C(=O)COc1cccc2c1OC(C)(C)C2 | -2.7 | 95.1 | -5.6 | -3.9 | 7.4
Cc1cccc(NC(=O)/C(C#N)=C\c2ccc(C(=O)O)cc2)c1 | 11.3 | 98.7 | 1.3 | 5.8 | -0.4
CCOC(=O)c1ccc(NC(=O)c2nc[nH]c2C(=O)N[C@H](C)c2ccccc2)cc1 | 22.5 | 101.5 | 78.3* | -10.2 | 4.1
COc1cccc(CN(C)C(=O)CCNC(=O)c2ccc(Br)cc2)c1 | 9.1 | 99.0 | -3.1 | -8.5 | -5.7
CN(C)c1ccc(CNC(=O)C2CCC(CNc3c(N4CCCCC4)c(=O)c3=O)CC2)cc1 (stereo unspecified) | -1.8 | 107.5 | 5.2 | 3.7 | -0.1
COc1ccc(CCNC(=O)CSc2nc(N)c3c(C)c(C)oc3n2)cc1OC | -4.9 | 127.7 | -2.6 | -3.0 | 73.8*
COc1ccc(-c2nnc(NC(=O)c3ccc(S(=O)(=O)N4COCC4(C)C)cc3)o2)cc1 | 1.4 | 127.2 | 88.9* | 68.5 | -1.1
O=C(CS(=O)(=O)Nc1ccc(F)cc1Cl)Nc1ccc(F)cc1Cl | -16.8 | 100.7 | -0.6 | 78.8* | 2.5
Cc1cccc(N2N=C(C(=O)N3Cc4ccccc4CC3C(N)=O)CCC2=O)c1 (stereo unspecified) | . | 114.8 | . | . | .
O=c1[nH]c(CSc2ncnc3sccc23)nc2ccccc12 | 7.1 | 90.7 | 67.3* | -10.4 | 0.4
Cc1nc(Nc2ccc(Cl)c(Cl)c2)sc1C(=O)Nc1ccccc1 | -1.1 | 92.7 | 91.0* | 8.9 | -2.3
O=C(Nc1nnc(-c2ccc3c(c2)OCCO3)o1)c1ccc(Cc2ccccc2)cc1 | 0.4 | 100.9 | 101.7* | 3.0 | -14.1
N#C/C(=C(/O)COc1ccc(Cl)cc1)c1nc2ccccc2s1 | 23.7 | 99.9 | 89.9* | 93.7* | 7.1
COC(=O)C1=NN(C(=O)c2ccc(Cl)cc2)C(O)(c2ccccc2)C1 (stereo unspecified) | -23.6 | 87.8 | -24.0 | 59.5* | -3.0
CC(NC(=O)c1ccc([N+](=O)[O-])o1)C1CC2CCC1C2 (stereo unspecified) | . | 116.2 | . | . | .
O=C(NC(=S)Nc1ccccc1N1CCCC1)c1ccccc1Br | 7.9 | 93.5 | 80.8* | 2.3 | -5.7
O=C(N/N=C/c1cc(Br)cc(Cl)c1O)c1ccc2c(c1)OCO2 | 7.2 | 94.9 | 89.5* | 93.9* | -8.9
CCCCn1c(N)c(N(CC(C)C)C(=O)C2CCN(S(=O)(=O)c3ccc(OCC)cc3)CC2)c(=O)[nH]c1=O | -4.9 | 99.2 | -7.4 | -0.2 | -3.4
O=C(CN1C(=O)COc2ccccc21)NCCCN1CCc2ccccc2C1 | 29.6 | 102.2 | -9.9 | 101.2* | 1.1
SMILES | PolyA inhibitor | Yeast superoxide | SKKanGAS inh | Calb FLC | Platelet DG rel
CC(C)CN(CCCNC(=O)CN1C(=O)COc2ccc(S(=O)(=O)N3CCCC3)cc21)CC(C)C | -14.2 | 97.4 | -0.9 | 25.8 | -1.9
Cn1nnnc1SCC(=O)Nc1ccccc1-c1ccccc1 | 20.6 | 96.9 | 0.7 | 3.0 | 0.3
CC#CC[N+](C)(C)CCCCCCCCCCCC | -4.5 | 147.7 | 24.2 | 100.8* | -10.3
COc1ccc(CCN(C)C2CCCN(C(=O)CCC(F)(F)F)C2)cc1OC (stereo unspecified) | -1.9 | 86.6 | -1.0 | -7.3 | -3.5
N#C/C(=C\c1ccc(/C=C(/C#N)c2nn(CCO)c(N)c2C#N)cc1)c1nn(CCO)c(N)c1C#N | 8.4 | 90.6 | 66.6* | -5.3 | -51.5
COc1cccc2sc(Nc3nc(-c4ccccn4)cs3)nc12 | 19.6 | 102.5 | 99.5* | -38.2 | -0.4
CCOC(=O)c1cnn(-c2nc3c(C)cccc3s2)c1C(F)(F)F | -17.0 | 100.2 | 87.5* | ? | -3.5
COc1ccc(CNC(=O)c2ccc(CS(=O)(=O)c3ccc(C)cc3)o2)cc1 | -4.5 | 90.8 | -6.5 | 1.3 | 16.2
